The values below come from PubChem BioAssay (NCATS).

SMILES strings stand for the structures. “And” between values parts separate entries of the source, which are not always exact repeats. Identical values can stand only once. Records with an inconclusive call do not appear. The source made the active and inactive calls. Calls follow the shape of the dose curve; as a rule, active = well fitted curve in the direction sought with a large enough effect; inconclusive = small, poorly fitted or top-dose-only effect, or another doubt; inactive = no such curve, though single readings can be large; an effect the other way counts as inactive or inconclusive.

The nature of assay [1]: qHTS of pediatric cancer cell lines to identify multiple opportunities for drug repurposing: Primary screen for Rh18 cells (AID 1347102). Also: nearly all actives have a fitted effect of over 65% in size. Also: potency is read from the fitted curve at half-maximal effect. The gist of the method:
(§1)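 Cells (500-1,000/well) rested 5 h, then received compounds for 48 h; metabolically active cells were measured by CellTiter-Glo luminescence. Final concentrations spanned up to 46 µM (MIPE, 11-point) or 0.59 nM-46 µM (NPC, 8-point) in primary screens, 11-point in follow-ups.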
On the technique in general: qHTS replaces the single test concentration by a dilution series.

Assay [2] can be described thus: qHTS of pediatric cancer cell lines to identify multiple opportunities for drug repurposing: Primary screen for MG 63 (6-TG R) cells (AID 1347105). Also: nearly all actives have a fitted effect of over 50% in size. Also: potency is read from the fitted curve at half-maximal effect. In short, it runs like this: (§2)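 ATP-based luminescence (CellTiter-Glo) quantifies viability after a 48-hour exposure. Compounds are dosed across 8 or 11 final concentrations; DMSO and 2.3 µM bortezomib serve as controls.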

The nature of assay [3]: qHTS of pediatric cancer cell lines to identify multiple opportunities for drug repurposing: Primary screen for control Hh wild type fibroblast cells (AID 1347106).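 Also: series mostly up to about 46 µM; a drop in luminescence marks cytotoxicity and a rise apparent proliferation; nearly all actives have a fitted effect of over 55% in size.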 The gist of the method:
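Cells (500-1,000/well) in growth media were settled 5 h at 37 degrees C, then given compounds for 48 h. Viability was read as CellTiter-Glo luminescence. Primary runs used MIPE at 11 points (0.78 nM-46 µM) and NPC at 8 points (0.59 nM-46 µM); follow-ups used 11 points.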

The nature of assay [4]: qHTS of pediatric cancer cell lines to identify multiple opportunities for drug repurposing: Primary screen for Rh41 cells (AID 1347108).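 Also: series mostly up to about 46 µM; luminescence drop marks cytotoxic hits; nearly all actives have a fitted effect of over 70% in size.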 The gist of the method:
as §2

Assay [5] can be described thus: qHTS of pediatric cancer cell lines to identify multiple opportunities for drug repurposing: Primary screen for RD cells (AID 1347104). Also: nearly all actives have a fitted effect of over 55% in size. Also: potency is read from the fitted curve at half-maximal effect. In short, it runs like this: as §2
Assay [6] in a line: qHTS of pediatric cancer cell lines to identify multiple opportunities for drug repurposing: Confirmatory screen for BT-12 cells (AID 1347112). Also: potency is read from the fitted curve at half-maximal effect; nearly all actives have a fitted effect of over 55% in size. The gist of the method:
as §1

Assay [7] is described as follows: qHTS of pediatric cancer cell lines to identify multiple opportunities for drug repurposing: Confirmatory screen for NB-EBc1 cells (AID 1347115).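 Also: cells exposed to compound for 48 h before the viability read; nearly all actives have a fitted effect of over 45% in size.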 The gist of the method: as §1
The nature of assay [8]: qHTS of pediatric cancer cell lines to identify multiple opportunities for drug repurposing: Confirmatory screen for U-2 OS cells (AID 1347122). Also: potency is read from the fitted curve at half-maximal effect; nearly all actives have a fitted effect of over 65% in size. The gist of the method:
as §1

A short description of assay [9]: qHTS of pediatric cancer cell lines to identify multiple opportunities for drug repurposing: Confirmatory screen for Rh41 cells (AID 1347123).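 Also: potency is read from the fitted curve at half-maximal effect; 48 h compound exposure; nearly all actives have a fitted effect of over 60% in size.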 The gist of the method:
as §1

Assay [10] can be described thus: qHTS of pediatric cancer cell lines to identify multiple opportunities for drug repurposing: Confirmatory screen for RD cells (AID 1347124).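 Also: cells exposed to compound for 48 h before viability readout; nearly all actives have a fitted effect of over 65% in size.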 In short, it runs like this: as §1
The nature of assay [11]: qHTS of pediatric cancer cell lines to identify multiple opportunities for drug repurposing: Confirmatory screen for Rh18 cells (AID 1347125). Also: potency is read from the fitted curve at half-maximal effect; nearly all actives have a fitted effect of over 55% in size. In short, it runs like this:
as §1

Assay [12] is described as follows: qHTS of pediatric cancer cell lines to identify multiple opportunities for drug repurposing: Primary screen for Rh30 cells (AID 1347107). Also: series mostly up to about 46 µM; nearly all actives have a fitted effect of over 75% in size. In short, it runs like this: as §1

For the compound `CN1CCN(C2=Nc3cc(Cl)ccc3Nc3ccccc32)CC1`, the Potency result in [1], in assay [2], in [3] and in assay [4] was “inactive” each time.

On to `CC1COc2c(N3CCN(C)CC3)c(F)cc3c(=O)c(C(=O)O)cn1c23` (stereo not given), for which the Potency result in [1], in assay [5], in [2], in assay [3] and in [4] was “inactive” each time.

For the compound `O=c1c(O)c(-c2ccc(O)c(O)c2)oc2cc(O)cc(O)c12`, the Potency entry in [5], in assay [2] and in [3] was “inactive” throughout.

On to `CS(=O)(=O)CCNCc1ccc(-c2ccc3ncnc(Nc4ccc(OCc5cccc(F)c5)c(Cl)c4)c3c2)o1`, for which the Potency was 20.9 µM (active) in [1]; 1.32 µM (active) and 26.6 µM (active) in assay [5]; 5.9 µM (active) in [2]; 13.1 µM (active) in assay [6]; 20.8 µM (active) in assay [8]; 8.27 µM (active) in [9]. Moreover, the Potency in assay [11] is 14.7 µM (active). The Potency result in assay [3], in assay [7] and in assay [10] was “inactive” each time.

With `O=C1Cc2cc(CCN3CCN(c4nsc5ccccc45)CC3)c(Cl)cc2N1`, the Potency entry in [1], in assay [2], in assay [3] and in [4] was “inactive” each time. For the same compound, the result in [12] was inactive.

Regarding `CC1(CN2CCC(n3c(=O)[nH]c4ccccc43)CC2)OCc2ccccc2-n2cccc21` (stereo not given), the Potency result in [1], in assay [2] and in [3] was “inactive” in each case.
